# Screening results from PubChem BioAssay.
# L3MBTL1 inh – inhibitors of human L3MBTL1; Q9Y468; AlphaScreen L3MBTL1–H3K9me1 peptide binding; Potency, µM (series often up to 57.1 µM), for the others: at the highest dose activity, negative = inhibition, hits mostly inhibitors; 230,000 compounds, 0.66% hits; further: on the % scale 0 is the no-effect control and ±100 the full control effect; nearly all actives have a fitted effect of over 60% in size
#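 Displacement of a biotinylated histone H3(1-15) peptide monomethylated at Lys9 (75 nM) from L3MBTL1 (50 nM) was measured by AlphaScreen after a 30 min room-temperature compound incubation; cefsulodin titration served as intraplate control.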
# G9a inh – inhibitors of human histone lysine methyltransferase G9a | Q96KQ7 | G9a H3K9 monomethylation, AlphaScreen, 2 h | Potency, µM (series often up to 102 µM), without a hit: top-dose activity, negative = inhibition, hits mostly inhibitors | 350,000 compounds, 8.8% hits | AID 504332; further: on the % scale 0 is the no-effect control and ±100 the full control effect; nearly all actives have a fitted effect of over 75% in size
#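 G9a (20 nM) was preincubated 15 min with compound, then reacted 2 h at room temperature with 500 nM biotin-H3K9 peptide and 20 µM SAM. Monomethyl-H3K9 detected by AlphaScreen using anti-H3K9me1 antibody.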
# HP1b binding inh – blocks HP1-beta chromodomain binding to methylated histone tails; AID 540317; 390,000 compounds, 0.56% hits; Potency, µM (top dose mostly 114 µM), without a hit: at the top dose activity change, negative = inhibition, usual class: inhibitors; AlphaScreen HP1-beta / biotin-H3K9me3 peptide binding; P83916; further: nearly all actives have a fitted effect of over 70% in size
#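 Compound inhibition of the preformed complex between 50 nM HP1-beta and 50 nM biotinylated H3K9me3 peptide was read by AlphaScreen. Buffer was PBS pH 7.4 with 0.01% Tween-20. Incubations ran 30 min at room temperature, with 10 ug/mL donor/acceptor beads.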
# Sfp PPTase inh – blocks B. subtilis Sfp PPTase activity; Potency, µM, inactives show largest response in the series, negative = inhibition, actives largely listed as inhibitors; 310,000 compounds, 3.5% hits; Q9F4F7; AID 1490; Biochemical Sfp PPTase activity, qHTS;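 further: the enzyme is Sfp with the accession as filed and its product quenches rhodamine fluorescence; 0% = enzyme reaction without inhibitor and -100% = no enzyme wells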
#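 After 15 min at room temperature with compound, 15 nM Sfp received 5 uM rhodamine-CoA plus 12.5 uM BHQ-2-ybbR (50 mM Hepes pH 7.6, 10 mM MgCl2). Rate came from the fluorescence difference over 30 min, ex 525/em 598 nm.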
# JMJD2A Tudor – inhibitors of human JMJD2A Tudor domain | 390,000 compounds, 4.4% hits | Potency, µM (top dose mostly 114 µM), inactives show at the highest dose activity change, negative = inhibition, hits mostly inhibitors | AlphaScreen JMJD2A-Tudor / H3K4me3 peptide binding; further: on the % scale 0 is the no-effect control and ±100 the full control effect; nearly all actives have a fitted effect of over 50% in size
# BAZ2B inh – inhibitors of human BAZ2B bromodomain; Q9UIF8; AlphaScreen BAZ2B-H3K14Ac peptide displacement; Potency, µM (top dose mostly 114 µM), inactives show top-dose activity change, negative = inhibition, most hits filed as inhibitors; 360,000 compounds, 4.4% hits; further: on the % scale 0 is the no-effect control and ±100 the full control effect; nearly all actives have a fitted effect of over 60% in size
#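 Protein-peptide AlphaScreen: BAZ2B 50 nM, b-H3K14Ac 50 nM, 1x PBS pH 7.4 + 0.01% Tween-20. Preincubation 30 min RT; cpd 30 min RT (top 110 uM); beads 20 min RT, light-protected.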
# * hit, by the source's call; ? = inconclusive; . = no result shown; [ ] = dose if it differs, or a comment. Only some compounds are listed: those with a hit (about 12% of all), similar ones and a draw of the others. The call rests on the fitted dose curve; in most records, active means well fitted curve in the direction sought with a large enough effect; inconclusive means small, poorly fitted or top-dose-only effect, or another doubt; inactive means no such curve, though single readings can be large; an effect the other way counts as inactive or inconclusive. Potency means the concentration at half of the fitted maximal effect.
SMILES,L3MBTL1 inh,G9a inh,HP1b binding inh,Sfp PPTase inh,JMJD2A Tudor,BAZ2B inh
CC(=O)C1=C(C)NC(SCc2cccc3ccccc23)=C(C#N)C1c1ccco1 (stereo not drawn),-1%,32µM*,37%,50µM*,10µM*,-8%
Cc1c(Cc2ccccc2)sc(N)c1C(N)=O,-5%,2µM*,.,40µM*,.,-29%
S=c1[nH]nc(-c2ccc3ccccc3n2)n1-c1ccc(Cl)cc1,-8%,?,13%,16%,?,4%
Cc1ccc(-c2nnn(CC(=O)N(c3cccc(O)c3)C(C(=O)NC(C)(C)C)c3cccs3)n2)o1 (stereo not drawn),-8%,45µM*,5%,4%,-20%,1%
CC1CN(C(=O)CCNS(=O)(=O)c2ccc(Br)cc2)CC(C)O1 (stereo not drawn),10%,0%,17%,.,-3%,1%
CC(C)C(=O)Nc1ccc(N2CCN(c3ccc(F)cc3)CC2)cc1,-7%,0%,33%,20%,-6%,-3%
CNC(=O)Nc1cc(NC(=O)NC)cc(C(F)(F)F)c1,7%,.,17%,7%,3%,-3%
CCC(C)c1ccccc1OCCCN(C)Cc1ccccc1 (stereo not drawn),4%,11µM*,17%,-1%,7.1µM*,?
COc1ccc(-c2cn3c4c(sc3n2)CCCC4)cc1,.,50µM*,28%,79µM*,12%,?
CN1CCN(CCCNC(=O)c2ccc(/C=C3\Oc4ccccc4N(Cc4ccccc4F)C3=O)cc2)CC1,.,?,17%[57 µM],56µM*,-34%,-31%
CCC(C)c1ccccc1N1CC(C(=O)Nc2ccc(N3CCOCC3)cc2)CC1=O (stereo not drawn),22%,2%[2.33 µM],0%,.,-28%,7%
CCOC(=O)c1sc(N/N=C/c2ccccc2)nc1C,7%,2µM*,-36%[57 µM],35µM*,?,-6%
Cc1cccc(NC(=S)NNC(=O)c2ccc3c(c2)OCO3)c1,5%,45µM*,25%,3%,-24%,-10%
Cc1ccc(Cl)cc1N(C)C(=O)c1sc2nc3n(c(=O)c2c1C)CCCC3,.,13µM*,57%,.,-27%,?
COc1cccc(NC(=O)COC(=O)c2cc(=O)c3ccccc3o2)c1,6%,-18%[12.7 µM],24%,.,-2%,9%
CC(C)(C)n1nnnc1C(c1cccc(C#N)c1)N1CCCCCC1 (stereo not drawn),-4%,71µM*,47%,1%,-14%,-10%
O=C(C1CCCCC1)N1CCC2CC1c1cc(Cl)ccc12 (stereo not drawn),.,.,51%,.,8%,.
CCOC(=O)N1CCN(C(=O)CSc2nnc3[nH]c(=O)c(C)c(C)n23)CC1,4%,14µM*,35%,.,-1%,-3%
C=CCNC1=C(Cl)C(=O)c2ccccc2C1=O,?,40µM*,50µM*,-10%,45µM*,32µM*
NNC(=O)C(=O)/C=C1\NC2(CCCC2)Cc2ccccc21,-13%,-7%[59 µM],7%,5%,-34%,?
CCn1cc(C(=O)O)c(=O)c2cc(S(=O)(=O)N(C)C)ccc21,-6%,?,11%,-7%,20µM*,-2%
COC(=O)CCC(=O)Oc1ccc(OC(=O)CCC(=O)OC)cc1,0%,50µM*,.,5%,.,-2%
CC1=C(C(=O)OC2CCCCC2)C(c2ccc(C)o2)C2=C(CC(C)(C)CC2=O)N1 (stereo not drawn),-7%,2%[12.7 µM],46%,?,-14%,-6%
N#C/C(=C/c1cccc(O)c1)C(=O)NCc1ccc(Cl)cc1,.,1%,-3%,1%,-22%,-19%
CCOC(=O)c1ccc(NC(=O)CCc2c(C)nc3nc[nH]n3c2=O)cc1,.,-6%[59 µM],28%,.,-10%,56µM*
SMILES,L3MBTL1 inh,G9a inh,HP1b binding inh,Sfp PPTase inh,JMJD2A Tudor,BAZ2B inh
CC(NS(=O)(=O)c1ccc(Br)cc1)C(=O)NCc1ccco1 (stereo not drawn),-8%,?,5%,-4%,-6%,-33%
Cc1ccc(NS(=O)(=O)c2ccc3c(c2)CCO3)cc1C,.,.,.,.,-29%,.
Cc1cccc(Oc2ncnc(N)c2[N+](=O)[O-])c1C,4%,12%,31%,8%,-2%,12%
COc1cccc(CN2CCN(Cc3cc(OC)c(OC)cc3OC)CC2)c1,.,45µM*,18µM*,56µM*,1.6µM*,20µM*
COc1cccc(/C=N/NC(=O)Cn2cnc3c2c(=O)n(C)c(=O)n3C)c1,12%,.,1%,4%,56µM*,1%
CC(NC(=O)C1CCN(C(=O)Nc2ccccc2)CC1)c1ccccc1 (stereo not drawn),2%,9%,23%,.,-16%,-8%
COc1ccc(O)c(C(=O)c2cc(C(=O)NCCc3ccccc3)c(=O)n(CCc3ccccc3)c2)c1,-28%,8.9µM*,?,-10%,?,?
CCCCC(=O)NC(c1ccc(C(C)C)cc1)c1ccc2cccnc2c1O (stereo not drawn),0%,34%[59 µM],54%,15%,-15%,-10%
Cn1c(-c2csc(-c3ccccc3)n2)n[nH]c1=S,32%,-136%[59 µM],-5%,-10%,28µM*,-18%
C=C[C@]1(C)CC(=O)[C@@]2(O)[C@@]3(C)C(O)CCC(C)(C)C3C(O)C(OC(C)=O)[C@@]2(C)O1 (stereo partly drawn),.,-10%[2.33 µM],.,-1%,.,.
Cc1ccccc1C1C(C#N)=C2N=C(N)c3c(sc4c3CCCCC4)N2C2=C1C(=O)CCC2 (stereo not drawn),-19%,?,16%,50µM*,-23%[57.1 µM],45µM*
Cc1ccc(/C(O)=C2/C(=O)C(=O)N(CC(=O)O)C2c2ccc([N+](=O)[O-])cc2)cc1 (stereo not drawn),-4%,?,57%,0%,50µM*,?
COc1ccc(Br)cc1S(=O)(=O)N1CCN(S(=O)(=O)c2ccc3c(c2)OCCO3)CC1,.,.,.,.,-17%,.
Cc1ccc(CNCc2ccc3c(c2)OCO3)cc1,6%,13µM*,?,-3%,1.4µM*,?
Cc1cccc(CNC(=O)c2oc3c(c2C)-c2nn(Cc4ccccc4Cl)cc2CC3)c1,.,-34%[59 µM],-5%,.,-21%,-12%
COc1ccc(NCC(=O)N/N=C2\CCCC(C)C2)cc1 (stereo not drawn),-2%,22%[59 µM],27%,1%,-18%,-9%
COc1ccc(NC(=O)c2ccc(-c3cccc(Cl)c3C)o2)cc1,.,-28%[59 µM],-2%,.,-7%,-9%
CCOc1ccc(-c2c(C(=O)N/N=C/C3CC=CCC3)nnn2-c2nonc2N)cc1 (stereo not drawn),.,6%,51%,12%,-21%,79µM*
CC(NC(=O)C(=O)NCCCn1ccnc1)c1ccccc1 (stereo not drawn),-2%,-1%,13%,8%,6%,1%
CC(=O)NNC(=S)NC(=O)c1ccc(C)cc1,-22%,?,40%,23%,9%,?
CCCCN(C(=O)c1cc(OC)c(OC)c(OC)c1)C1=CC2CCC(C1)N2C (stereo not drawn),4%,56µM*,13%,1%,-21%,-3%
